Source: PubChem BioAssay (NCATS)
Inconclusive results are not listed. Unmarked numbers belong to inactive results. Calls follow the shape of the dose curve; as a rule, active = well fitted inhibition curve with a large enough effect; inconclusive = small, poorly fitted or top-dose-only effect; inactive = flat fitted curve, though single readings scatter.
% is scaled to controls: 0 for no effect and ±100 for the full control effect.

Each compound was assayed against Calcium and integrin-binding protein 1 (Homo sapiens) (UniProt Q99828) (assay: Primary qHTS for Identification of Calcium Integrin Binding Protein 1 (CIB1) Competitor (AID 1508620;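 also: GST tagged CIB1 binding a fluorescein labelled alphaIIb integrin peptide tracer; top concentration of the series differs between compounds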)). Conditions: CIB1-GST / FITC-alphaIIb peptide fluorescence polarization; series mostly up to 114 µM; activity change, negative = inhibition: at the top concentration.
Chain of Calcium and integrin-binding protein 1 (Homo sapiens) (Q99828 whole entry, looked up): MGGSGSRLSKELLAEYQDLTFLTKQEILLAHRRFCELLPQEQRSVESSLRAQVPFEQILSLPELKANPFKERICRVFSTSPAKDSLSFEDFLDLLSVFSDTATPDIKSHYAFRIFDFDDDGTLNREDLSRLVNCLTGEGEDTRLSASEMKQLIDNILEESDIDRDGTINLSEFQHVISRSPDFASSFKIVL
In short: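 Fluorescence polarization competition: CIB1-GST (1 uM final) preincubated with compound 15 min at room temperature, then FITC-labeled alphaIIb peptide (100 nM final) added for another 15 min. Polarization read at Ex 480/Em 540.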
In the case of `Cc1ccc(C)c(-c2cc(C(F)(F)F)nn2-c2ccc(S(N)(=O)=O)cc2)c1`, the “activity change, negative = inhibition” value is reported as -3.77%.
In the case of `CN(C)CCn1cc(-c2ccc(F)cc2)c(-n2cccc2)n1`, the “activity change, negative = inhibition” value is reported as 2.2%.
With `C=CC(=O)N1CC(N2CCN(C(=O)CNc3cc(C4CC4)c(Cl)cc3O)CC2)C1` the “activity change, negative = inhibition” value was -9.29%.
